{"source": "PubChem BioAssay AID924", "about": "(National Center for Advancing Translational Sciences (NCATS), 2007)", "note": "The campaign covered roughly 130,000 compounds. About 1,200 (0.92%) were called active. About 3% were inconclusive and are not listed. The entries come from a sample that favours actives as a whole. Entries that show only a call come without a potency. Unmarked numbers belong to inactive results. Calls follow the shape of the dose curve; as a rule, active = well fitted cell-killing curve with a large enough effect; inconclusive = small, poorly fitted or top-dose-only effect; inactive = no such curve, though single readings can be large or run the other way. Potency is read from the fitted curve at half-maximal effect.", "data": [{"experiment": "qHTS Screen for Compounds that Selectively Target Cancer Cells with p53 Mutations: Cytotoxicity of p53ts Cells at the Permissive Temperature; also: nearly all actives have a fitted effect of over 55% in size", "settings": "H1299-p53A138V at 32C, ATP luminescence viability, 24 h; series mostly up to 46.1 µM", "source_text": "NIH Chemical Genomics Center [NCGC] NIH Molecular Libraries Screening Centers Network [MLSCN] MLSCN Grant: 1 X01 MH079844-01 Assay Submitter (PI): Dr. SUN, YI, University of Michigan NCGC Assay Overview: Synthetic Lethal Screen for Compounds to Kill Cancer Cells with p53 Mutation. Tumor suppressor gene p53 serves as a major cellular barrier against tumorigenesis. […] The goal of this screening is to identify small molecule probes that selectively kill cancer cells with mutations in p53. This screening was carried out using two lines of H1299 lung cancer cells. The H1299-p53 A138V line express a temperature sensitive p53 mutant (p53ts) in which the mutant p53 protein (A138V) is in the mutant confirmation when grown at 39C (the nonpermissive temperature) and in the wild type conformation when grown at 32C (the permissive temperature). A H1299-neo line (p53 null) grown at both 39C and 32C were used as counter-screens to filter out false positive associated with temperature shifting. The small molecular compounds that selectively target mutant p53-containing cancer cells were selected as candidate probes for further study. A cytotoxicity assay based on the measurement of ATP contents in cells was used in this screen. Concentration-responses of all the compounds in the library collection were determined in qHTS using the cell lines and temperature conditions as above.\nNCGC Assay Protocol Summary: Both the H1299-p53A138V and H1299-neo cell lines were provided by Dr.Yi Sun, a PI at the University Michigan. The cells were maintained and cultured at 37C. The resuspended frozen cells were used to plate the cells in the 1536-well assay plates at a density of 600 cells per well in 5 ul medium. The assay plates with the cells were incubated at 37C for 16 to 30 hours before the experiments. The library compounds in DMSO solution were added to the cells in assay plates and incubated 24 hours at 39C (for mutant p53 conformation) or 32C (for normal p53 conformation as control). An ATP_lite assay kit (PerkinElmer) was used to determine the cell viability. Tomaxifen (100uM) was used as the positive control for cell killing. Data were normalized to the controls for basal activity (DMSO only) and 100% killing (100uM tamoxifen). AC50 values were determined from concentration-response data modeled with the standard Hill equation. P53 assay protocol: 1. Reagent; 5 uL H1299-p53A138V or H1299-neo cell cells/well 2. Time; overnight; 37C incubation 3. Compounds; 23 nL; 5.9 nM to 46 uM 4. Controls; 23 nL; Tamoxifen 100 uM 5. Time; 24 hr; 37C incubation 6. Reagent; 3 uL; ATP_Lite reagent 7. Time; 20 min; Room Temperature 8. Detection; Luminescence; Viewlux plate reader Keywords: p53, synthetic lethal, cancer, cell viability, cytotoxicity, H1299 cell line, luminescence, MLSMR, MLSCN, NIH Roadmap, qHTS, NCGC", "values": [{"smiles": "COc1ccc(NC(=O)Nc2cccc3cccnc23)cc1", "Potency": "12.6 µM (active)"}, {"smiles": "CN(C)C1C(=O)C(C(N)=O)=C(O)[C@@]2(O)C(=O)C3=C(O)c4c(O)cccc4[C@@](C)(O)C3C[C@@H]12", "note": "(stereo not given in full)", "Potency": "inactive"}, {"smiles": "Cn1cc(/C=C/c2nc3ccccc3c(=O)n2-c2ccccc2)c2ccccc21", "Potency": "inactive"}, {"smiles": "CC(C)Nc1nc(Cl)nc(NC(C)C)n1", "Potency": "inactive"}, {"smiles": "Cc1ccc(-n2c(/C=C/c3cccc(C(F)(F)F)c3)nc3ccccc3c2=O)cc1", "Potency": "inactive"}, {"smiles": "CC(=O)c1c(O)c(C)c(O)c(Cc2c(O)c3c(c(C(=O)/C=C\\c4ccccc4)c2O)OC(C)(C)C=C3)c1O", "Potency": "inactive"}, {"smiles": "O=C(Nc1ccc(Cl)cc1C(=O)c1ccccc1)c1cc(Cl)cc(Cl)c1", "Potency": "inactive"}, {"smiles": "CC(C)Oc1ccc(NC(=O)c2cc3ccccc3o2)cc1", "Potency": "6.31 µM (active)"}, {"smiles": "Cc1cccc(Cn2cccc(C(=O)Nc3ccc4c(c3)OCCO4)c2=O)c1", "Potency": "inactive"}, {"smiles": "C=CC#N", "activity change, negative = cytotoxicity": "-9.3% [at 1.84 µM]"}, {"smiles": "CCN1C[C@]2(COC)C(O)C[C@H](OC)[C@@]34C5C[C@]6(O)C(OC)C(O)[C@](OC(C)=O)(C5C6OC(=O)c5ccccc5)C(C(OC)C23)C14", "note": "(stereo not given in full)", "Potency": "inactive"}, {"smiles": "N#Cc1c(Cl)c(Cl)c(Cl)c(C#N)c1Cl", "Potency": "3.98 µM (active)"}, {"smiles": "Cc1nnc(NC(=O)c2cccn(Cc3cccc(F)c3)c2=O)s1", "Potency": "inactive"}, {"smiles": "C[C@H](CCC(=O)O)[C@H]1CC[C@@H]2[C@H]3CC[C@H]4C[C@H](O)CC[C@@]4(C)[C@@H]3CC[C@@]21C", "activity change, negative = cytotoxicity": "5.89% [at 9.22 µM]"}, {"smiles": "Cc1ccc(Cl)cc1N1CCN(C(=O)C2CCC(CNS(=O)(=O)c3cccs3)CC2)CC1", "note": "(stereo not given)", "Potency": "inactive"}, {"smiles": "CN(C)c1cccc(C(=O)Nc2nc3ccc(S(=O)(=O)NC(C)(C)C)cc3s2)c1", "Potency": "inactive"}, {"smiles": "CC(C)(c1ccc(OC[C@@H]2CO2)cc1)c1ccc(OC[C@H]2CO2)cc1", "Potency": "12.6 µM (active)"}, {"smiles": "Cc1ccc(NC(=O)N(Cc2ccc3c(c2)OCO3)C2CCN(Cc3ccccc3)CC2)cc1F", "Potency": "inactive"}, {"smiles": "CC[C@@H]1CN2CC[C@@H]1C[C@H]2[C@H](O)c1ccnc2ccc(OC)cc12", "Potency": "inactive"}, {"smiles": "CCOC(=O)c1ccc(N2C(=O)c3[nH]nc(-c4ccccc4)c3C2c2ccc(C(C)C)cc2)cc1", "note": "(stereo not given)", "Potency": "inactive"}]}]}
